About 83,000 compounds went through this panel and 20% of them were active in at least one assay; those are over-represented in the sample as a whole.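 Results are percent growth after 48 hours of single-concentration exposure. 100 means growth as in untreated cells, lower positive values show inhibition; negative values down to -100 show cell death.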 Unmarked numbers belong to inactive results. The source made the active and inactive calls. The calls were made as follows: active = growth percent below 10; inactive = the rest.
Columns and labels:
Assay in all cases: NCI-60 one-dose screen, 48 h (100 = growth as untreated, 0 = no growth, -100 = all killed)
Settings in all cases: 10 µM unless noted
HCT-15 colon = system: HCT-15 colon
HT29 colon = system: HT29 colon
SNB-75 CNS = system: SNB-75 CNS
SNB-19 CNS = system: SNB-19 CNS
U251 CNS = system: U251 CNS
PC-3 prostate = system: PC-3 prostate
SK-MEL-5 melanoma = system: SK-MEL-5 melanoma
UACC-62 melanoma = system: UACC-62 melanoma
LOX IMVI melanoma = system: LOX IMVI melanoma
SK-MEL-28 melanoma = system: SK-MEL-28 melanoma

Row | SMILES | growth (HCT-15 colon) | growth (HT29 colon) | growth (SNB-75 CNS) | growth (SNB-19 CNS) | growth (U251 CNS) | growth (PC-3 prostate) | growth (SK-MEL-5 melanoma) | growth (UACC-62 melanoma) | growth (LOX IMVI melanoma) | growth (SK-MEL-28 melanoma)
1 | COc1ccccc1CNCCCN1C(=O)c2ccc3c4c(ccc(c24)C1=O)C(=O)N(CCCOCCCCOCCCN)C3=O | -52.7% (active) | -55% (active) | -5.57% (active) | -11.1% (active) | -48.6% (active) | 3.91% (active) | -98.7% (active) | -79.8% (active) | -34.3% (active) | -4.3% (active)
2 | COc1cc(C2C(C#N)=C(N)Oc3cc4c(cc32)OCO4)cc2c1OCO2 (stereo not given) | 21.5% | 9.21% (active) | -9.64% (active) | 45.7% | 28.4% | 27.9% | 19.8% | 30.7% | 38.3% | 41.7%
3 | COc1cc(/C=N/NC(=O)Cn2c(-c3ccc(C)o3)nc3ccccc32)ccc1OCc1ccccc1 | 74.1% | 87.2% | 83.2% | 79.6% | 88.5% | 63.1% | 76.6% | 77.8% | 88.1% | 99.1%
4 | OCCN(CCO)c1ccc2ccccc2c1 | 98.4% | 94.3% | 88.1% | 104% | 104% | 83.2% | 100% | 91.4% | 91.4% | 108%
5 | CCOC(=O)C1C(=O)C=C(c2cc(OC)c(OC)c(OC)c2)CC1c1sc(N(C)Cc2ccccc2)nc1Cl (stereo not given) | 92.1% | 90.7% | 79.6% | 77.5% | 87.8% | 64% | 72.7% | 64.7% | 94% | 115%
6 | COc1ccc(C2=NNC(c3ccc(Oc4nc5c(c(=O)n(C)c(=O)n5C)n4C)c(OC)c3)C2)cc1 (stereo not given) | 93.8% | 95.5% | 78.7% | 87.6% | 83.2% | 101% | 85.3% | 81.2% | 91.4% | 97.1%
7 | COc1ccc(C2NC(=O)c3cc4c(cc3N2)OCO4)cc1 (stereo not given) | 12.5% | 5.16% (active) | 5.9% (active) | 34% | 17.2% | 27.9% | 11.9% | 25.3% | 39.9% | 39.8%
8 | COc1cc2ncnc(Nc3ccc(S(=O)(=O)Nc4nccs4)cc3)c2cc1OCCCN1CCOCC1 | 104% | 106% | 95.1% | 104% | 100% | 99% | 108% | 98.7% | 97.2% | 109%
9 | OC(CCCCCCCCC(O)CN1CCc2ccccc2C1)CN1CCc2ccccc2C1 (stereo not given) | 95.1% | 114% | 95.4% | 105% | 101% | 98.9% | 95.2% | 101% | 96.4% | 108%
10 | COc1cc(OC)c(Cl)cc1N | 96.6% | 107% | 101% | 100% | 104% | 88.7% | 112% | 97.8% | 101% | 109%
11 | CC(NC(=O)c1ccccc1)C(=O)Nc1ccccc1 (stereo not given) | 115% | 103% | 88.3% | 107% | 101% | 92.8% | 104% | 104% | 99.6% | 115%
12 | COc1ccc2c(c1)C1=NN(C(=O)CO)[C@H](c3ccc(OC(F)(F)F)cc3)[C@@H]1CC2 | 84.7% | 92.3% | 90.3% | 93.4% | 87.3% | 72.9% | 83.4% | 76.3% | 88.7% | 121%
13 | Cc1csc(N/N=C/c2ccncc2)n1 | 103% | 87.4% | 105% | 100% | 83.5% | 111% | 100% | 93.2% | 100% | 110%
14 | Cc1cccc(N=NC(=S)NNc2cccc(C)c2)c1 | 108% | 97.9% | 88.7% | 106% | 114% | 102% | 108% | 101% | 105% | 125%
15 | CCCCCCCCN=C(NCCCCCCCC)SCc1cccc2ccccc12 | -78.1% (active) | -24.4% (active) | -88.4% (active) | -88.4% (active) | -98.7% (active) | -93.2% (active) | -95.3% (active) | -82.2% (active) | -96% (active) | -87.8% (active)
16 | N/C(=N\OC(=O)c1ccccc1)C(C(=O)NOC(=O)c1ccccc1)C1CCCCC1 (stereo not given) | 53.3% | 96.7% | 35.7% | 76% | -25% (active) | 54.5% | 74.3% | 56.6% | -85.2% (active) | 93.3%
17 | Nc1c(N)c2ccccc2c2ccccc12 | 111% | 108% | 84.8% | 104% | 106% | 89.5% | 107% | 95% | 101% | 110%
18 | COc1cc(NCC(O)CN(CC(C)C)CC(C)C)c2ncccc2c1 (stereo not given) | 80.1% | 77.9% | 82.8% | 90.1% | 80.7% | 58.6% | 86.1% | 76.9% | 83.6% | 75.3%
19 | O=S(=O)(Cc1ccc(Cl)cc1Cl)c1ccc(Cl)cc1 | 31.8% | 9.72% (active) | 18.8% | 44% | 25.8% | 31.1% | 39.8% | 44.6% | 15.7% | 65.9%
20 | CCN(CC)c1ccc(/C=N/NC(=O)c2ccc(S(C)(=O)=O)cc2)c(O)c1 | 28.5% | 21.8% | 55.2% | 32% | 20.6% | 49.2% | -2.99% (active) | -18.5% (active) | 9.68% (active) | 27.2%
21 | CNC(=O)c1c(NC(=O)c2cccc(C(F)(F)F)c2)sc2c1CCC(=O)C2 | -37% (active) | 4.59% (active) | -7.71% (active) | 13.8% | 2.7% (active) | -46.4% (active) | -68.3% (active) | -41.1% (active) | -49.6% (active) | 7.1% (active)
22 | O=C(Nc1ccc(Cl)cc1)c1cc(-c2ccc(Cl)cc2)c2sc(=O)[nH]c2n1 | 7.94% (active) | -24% (active) | 10.5% | 8% (active) | 0.838% (active) | -13.5% (active) | -19.6% (active) | -14.7% (active) | 13.4% | 25.2%
23 | Cc1cc(-c2ccccc2)on1 | 101% | 106% | 99.2% | 104% | 108% | 97.7% | 109% | 110% | 99.4% | 109%
24 | Oc1c(C(Nc2ccccc2Br)c2ccccc2)ccc2cccnc12 (stereo not given) | 26.5% | 24% | 60.4% | 31.7% | 12.9% | 48.6% | 2.41% (active) | -26.3% (active) | 10.5% | 39.2%
25 | CCN(CCC#N)c1ccccc1 | 108% | 109% | 98.6% | 106% | 103% | 90.8% | 111% | 98.2% | 102% | 113%
26 | Cc1c(C(N)=O)sc2ncn(CC(=O)NN=C3CCCCC3)c(=O)c12 | 109% | 90.5% | 102% | 104% | 99.5% | 122% | 106% | 99.9% | 103% | 118%

Source: PubChem BioAssay (NCI)
